Laboratory results as given in PubChem BioAssay (NCATS).
Records with an inconclusive call do not appear. The source made the active and inactive calls. Calls come from the whole dose curve; as a rule, active = well fitted curve in the direction sought with a large enough effect; inconclusive = small, poorly fitted or top-dose-only effect, or another doubt; inactive = no such curve, though single readings can be large; an effect the other way counts as inactive or inconclusive.

Columns and labels:
[1] = target: Calcium and integrin-binding protein 1 (Homo sapiens) (UniProt Q99828); experiment: Primary qHTS for Identification of Calcium Integrin Binding Protein 1 (CIB1) Competitor (AID 1508620); conditions: CIB1-GST / FITC-alphaIIb peptide fluorescence polarization; series mostly up to 57.7 µM;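 note: GST tagged CIB1 binding a fluorescein labelled alphaIIb integrin peptide tracer; top concentration of the series differs between compounds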
Summary of the method: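 Fluorescence polarization competition: GST-tagged CIB1 (1 uM final) preincubated with compound 15 min at room temperature, then FITC-labelled alphaIIb peptide (100 nM final) added. After 15 min at room temperature, polarization read at Ex 480/Em 540.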

[2] = Primary qHTS for inhibitors of nuclear receptor binding SET domain protein 2 (NSD2) in an isogenic RCH-ACV NSD2 p.E1099K mutant (9B) (AID 1645876); conditions: RCH-ACV NSD2 E1099K (9B) viability, CellTiter-Glo, 72 h; series mostly up to 44.9 µM; note: nearly all actives have a fitted effect of over 70% in size
[3] = Primary qHTS for inhibitors of nuclear receptor binding SET domain protein 2 (NSD2) in an RCH-ACV wild type WT cells (2C) (AID 1645877); conditions: RCH-ACV (leukaemia line) NSD2 WT (2C) viability, CellTiter-Glo, 72 h; series mostly up to 44.9 µM; note: nearly all actives have a fitted effect of over 70% in size
% is set by controls: 0 for no effect and ±100 for the full control effect.

Sequence of Calcium and integrin-binding protein 1 (Homo sapiens) (Q99828 whole entry, looked up): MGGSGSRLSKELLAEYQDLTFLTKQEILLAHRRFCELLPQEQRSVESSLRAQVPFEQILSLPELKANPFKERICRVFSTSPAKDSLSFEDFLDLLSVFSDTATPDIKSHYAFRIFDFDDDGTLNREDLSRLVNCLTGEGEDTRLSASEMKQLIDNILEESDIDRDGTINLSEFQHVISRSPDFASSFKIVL

CC1CC(O)/C=C/C(O)/C=C\C(=O)O1 (stereo not drawn)
inactive: Potency [1] | Potency [2] | Potency [3]

CC(=O)O[C@@]1(C)[C@@H]2CC(=C(C)C)C(=O)C[C@@]2(C)CC[C@H]1OC(=O)C1(C)OC1C (stereo partly drawn)
inactive: Potency [1] | Potency [2] | Potency [3]

CC1=CC2=C(C)C(=O)[C@](C)(O)[C@H](O)C2=CO1
inactive: Potency [1] | Potency [2] | Potency [3]

Cc1ccc2[nH]c(=O)c(C3=NN(C(=O)CCC(=O)O)C(c4ccc(Br)cc4)C3)c(-c3ccccc3)c2c1 (stereo not drawn)
inactive: Potency [1] | Potency [2] | Potency [3]

CC(=O)OCC(Cc1ccccc1)NC(=O)C(Cc1ccccc1)NC(=O)c1ccccc1 (stereo not drawn)
inactive: Potency [1] | Potency [2] | Potency [3]

C/C=C/C1OC2=C(C(=O)OC2(C)O)C(O)C1O (stereo not drawn)
inactive: Potency [1] | Potency [2] | Potency [3]

CC1(CO)CCCC2(C)C3COC(=O)C3=CC(O)C12 (stereo not drawn)
inactive: Potency [1] | Potency [2] | Potency [3]

CC(O)CCc1ccc(O[C@@H]2O[C@H](CO)[C@@H](O)[C@H](O)[C@H]2O)cc1 (stereo partly drawn)
inactive: Potency [1] | Potency [2] | Potency [3]

CC(=O)O[C@@H]1[C@H](OC(C)=O)C[C@@]2(C)C(CC[C@@H](C)[C@]23Cc2c(O)cc4c(c2O3)CN([C@@H](CCC(=O)O)C(=O)O)C4=O)C1(C)C (stereo partly drawn)
inactive: Potency [1] | Potency [2] | Potency [3]

CC1(C)COC(=O)[C@@H]1O[C@@H]1O[C@H](CO)[C@@H](O)[C@H](O)[C@H]1O
inactive: Potency [1] | Potency [2] | Potency [3]

CC1=C2CC(=O)C(C)CC/C=C(\C)CC2(O)OC1=O (stereo not drawn)
inactive: Potency [1] | Potency [2] | Potency [3]

CC(=O)OC1CC(=O)C2(C)C3CC4=C(OC(C)CC4=O)OC3(C)CCC2C1(C)C (stereo not drawn)
inactive: Potency [1] | Potency [2] | Potency [3]

C[C@@H]1[C@H](O)[C@@H]2OC(=O)C3=C2[C@H](CCC3)[C@@]12C[C@@H](c1ccoc1)OC2=O
inactive: Potency [1] | Potency [2] | Potency [3]

C=C1C2(C)CC3C4(C)C=CC(=O)OC(C)(C)C4CCC3(C)C1(C(=O)OC)C(=O)C(C)(O)C2=O (stereo not drawn)
inactive: Potency [1] | Potency [2] | Potency [3]

COc1c2ccoc2nc2c(OC)c(O[C@@H]3O[C@@H](C)[C@H](O)[C@@H](O[C@@H]4O[C@H](CO)[C@@H](O)[C@H](O)[C@H]4O)[C@H]3OC(C)=O)ccc12
inactive: Potency [1] | Potency [2] | Potency [3]

COC(=O)[C@]1(C)CCC[C@@]2(C)C(=O)CC[C@H]3C(=O)C=C(CC[C@@H]21)C3O (stereo partly drawn)
inactive: Potency [1] | Potency [2] | Potency [3]

CC1C2=CC(=O)OC2(O)CC2C1C(OC(=O)c1ccccc1)C(OC(=O)c1ccccc1)C1(O)C2(C)CCC(O)C1(C)C(=O)O (stereo not drawn)
inactive: Potency [1] | Potency [2] | Potency [3]

CCC(C)/C=C(C)/C=C/C1=CC2=C(Cl)C(=O)C(C)(OC(C)=O)C(=O)C2=CN1C(CC(=O)O)C(=O)O (stereo not drawn)
inactive: Potency [1] | Potency [2] | Potency [3]

CCC(C)C(N)C(=O)NCCN1CCOCC1 (stereo not drawn)
inactive: Potency [1] | Potency [2] | Potency [3]

NC(=O)c1ccc(F)c2c1C[C@@H](N(C1CCC1)C1CCC1)CO2
inactive: Potency [1] | Potency [2] | Potency [3]

CN(C)C(=O)C(O)C(Cc1ccccc1)NC(=O)c1cc2cc(Cl)ccc2[nH]1 (stereo not drawn)
inactive: Potency [1] | Potency [2] | Potency [3]

CC1(C)CC[C@]2(C(=O)O)[C@H](O)C[C@]3(C)C(=CCC4[C@@]5(C)CC[C@H](O[C@@H]6OC[C@@H](O)[C@H](O)[C@H]6O)[C@@](C)(C(=O)O)C5CC[C@]43C)[C@@H]2C1 (stereo partly drawn)
inactive: Potency [1] | Potency [2] | Potency [3]

C[C@@H]1O[C@@H](OC2C(O[C@H]3[C@H](O[C@H]4CC[C@@]5(C)C(CC[C@]6(C)C5CC=C5C7CC(C)(C)CC(O)[C@]7(C)CC[C@]56C)C4(C)C)O[C@H](C(=O)O)[C@@H](O)[C@@H]3O)OC(CO)C(O)C2O)[C@H](O)[C@H](O)[C@H]1O (stereo partly drawn)
inactive: Potency [1] | activity change, negative = viability loss [2] 3.07% [at 9.23 µM] | outcome [3] inactive [at 9.23 µM]

COc1c2c(c(C)c3c1C(=O)OC3)OC1(C)CC(O)C34OC(OC)(CCC3(C)C1C2)OC4(C)CO (stereo not drawn)
inactive: Potency [1] | Potency [2] | Potency [3]

CC1CCC2(NC1)OC1C(O)C3C4CCC5CC(O[C@@H]6O[C@H](CO)[C@@H](O)[C@H](O)[C@H]6O[C@@H]6O[C@@H](C)[C@H](O)[C@@H](O)[C@H]6O)CCC5(C)C4CCC3(C)C1C2C (stereo partly drawn)
inactive: Potency [1] | Potency [2] | Potency [3]

COc1cc(C2OCC3(O)C(c4ccc(O[C@@H]5O[C@H](CO)[C@@H](O)[C@H](O)[C@H]5O)c(OC)c4)OCC23O)ccc1O (stereo partly drawn)
inactive: Potency [1] | Potency [2] | Potency [3]

CC(=O)/C=C/[C@H]1[C@](C)(O)[C@@H](O)[C@H](O)C2C(C)(C)CCC[C@@]21C (stereo partly drawn)
inactive: Potency [1] | Potency [2] | Potency [3]

C[C@@H]1O[C@@H](O[C@H]2[C@H](O)[C@@H](O)[C@H](OC[C@H]3O[C@@H](OC(=O)[C@]45CCC(C)(C)C[C@H]4C4=CCC6[C@@]7(C)C[C@@H](O)[C@H](O)[C@@](C)(CO)C7[C@H](O)C[C@@]6(C)[C@]4(C)CC5)[C@H](O)[C@@H](O)[C@@H]3O)O[C@@H]2CO)[C@H](O)[C@H](O)[C@H]1O (stereo partly drawn)
inactive: Potency [1] | outcome [2] inactive [at 9.23 µM] | activity change, negative = cell killing [3] 0.947% [at 9.23 µM]

CC(C)=CCC[C@](C)(O[C@@H]1O[C@H](CO)[C@@H](O)[C@H](O)[C@H]1O)[C@H]1CC[C@]2(C)[C@@H]1[C@H](O)CC1[C@@]3(C)CC[C@H](O)C(C)(C)C3[C@@H](O[C@@H]3O[C@H](CO)[C@@H](O)[C@H](O)[C@H]3O[C@@H]3O[C@@H](C)[C@H](O)[C@@H](O)[C@H]3O)C[C@]12C (stereo partly drawn)
inactive: Potency [1] | activity change, negative = viability loss [2] -2.5% [at 9.23 µM] | activity change, negative = cell killing [3] -9.19% [at 9.23 µM]

C[C@H]1[C@H](C)C[C@@H](C(=O)O)C2CC[C@]3(C)C(=CC[C@@H]4[C@@]5(C)CC[C@H](O)C(C)(C)[C@@H]5CC[C@]43C)[C@@H]21 (stereo partly drawn)
inactive: Potency [1] | Potency [2] | Potency [3]

CC1(CO)CCCC2(C)C1C(OC(=O)c1ccccc1)CC1C(=O)OCC12O (stereo not drawn)
inactive: Potency [1] | Potency [2] | Potency [3]

COc1c2c(c(C)c3c1C(=O)OC3)OC1(C)CC(O)C34OC(O)(CCC3(C)C1C2)OC4(C)C (stereo not drawn)
inactive: Potency [1] | Potency [2] | Potency [3]

CC1(C(=O)O)CC[C@]2(C(=O)OC3OC(CO)C(O)C(O)C3O)CC[C@]3(C)C(=CCC4[C@@]5(C)CC[C@H](OC6OCC(O)C(O)C6OC6OC(CO)C(O)C(O)C6O)C(C)(C)C5CC[C@]43C)C2C1 (stereo partly drawn)
inactive: Potency [1] | activity change, negative = viability loss [2] -7.26% [at 9.23 µM] | activity change, negative = cell killing [3] -0.731% [at 9.23 µM]

CCC1=C(C)C(=O)C(C)CC12C(=O)CCC2C(=O)O (stereo not drawn)
inactive: Potency [1] | Potency [2] | Potency [3]

C=C[C@H]1[C@H](O[C@@H]2O[C@H](CO)[C@@H](O)[C@H](O)[C@H]2O)OC=C2C(=O)N3Cc4c([nH]c5ccccc5c4=O)[C@@H]3C[C@H]21
inactive: Potency [1] | Potency [2] | Potency [3]

CC(C)CC[C@@H](O)[C@](C)(O)[C@H]1CC[C@@]2(O)C3=CC(=O)[C@@H]4C[C@@H](O)[C@@H](O)C[C@]4(C)[C@H]3CC[C@]12C
inactive: Potency [1] | Potency [2] | Potency [3]

CC1(C)C[C@@H]2[C@H](C1)[C@@]1(C)C[C@]13C(O)OC[C@]3(O)[C@H]2O (stereo partly drawn)
inactive: Potency [1] | Potency [2] | Potency [3]

COc1cc(C2CC(=O)Nc3c2cc(Br)c2ccccc32)cc(OC)c1OC (stereo not drawn)
inactive: Potency [1] | Potency [2] | Potency [3]

COC1CC(O[C@H]2CC[C@@]3(C)C(=CC[C@]4(O)C3[C@H](O)[C@@H](O)[C@]3(C)[C@@H]([C@H](C)O)CC[C@@]34O)C2)OC(C)C1OC1CC(OC)C(OC2CC(OC)C(OC3OC(C)C(OC4OC(CO)C(O)C(O)C4O)C(OC)C3O)C(C)O2)C(C)O1 (stereo partly drawn)
inactive: Potency [1] | activity change, negative = viability loss [2] 1.87% [at 9.23 µM] | activity change, negative = cell killing [3] -2.18% [at 9.23 µM]

C/C(=C\C1CCC(C)C2CCC3(C)OC123)C(=O)O (stereo not drawn)
inactive: Potency [1] | Potency [2] | Potency [3]

COCC1OC(OC(C)(C)C2CCC3(C)C=C(C4CCC5C4(C)CC(O)C4OC(C(C)(C)O)CCC45C)CCC3O2)C(NC(C)=O)C(O)C1O (stereo not drawn)
inactive: Potency [1] | Potency [2] | Potency [3]

OC[C@@]1(O)CO[C@H](OC[C@H]2O[C@@H](OCCc3ccccc3)[C@H](O)[C@@H](O)[C@@H]2O)[C@@H]1O
inactive: Potency [1] | Potency [2] | Potency [3]

O=C(/C=C/c1ccc(O)c(O)c1)O[C@H]1[C@H](OC2CCCCC2O)O[C@H](CO)[C@@H](O)[C@@H]1O (stereo partly drawn)
inactive: Potency [1] | Potency [2] | Potency [3]

COc1cc(/C=C/C(=O)O[C@H]2C[C@@H]3C(C(=O)O)=CO[C@@H](O[C@@H]4O[C@H](CO)[C@@H](O)[C@H](O)[C@H]4O)[C@@H]3[C@H]2C)ccc1O
inactive: Potency [1] | Potency [2] | Potency [3]

CC1=C2C(=O)C=C(CO[C@@H]3O[C@H](CO)[C@@H](O)[C@H](O)[C@H]3O)[C@@H]2[C@H]2OC(=O)[C@H](C)[C@@H]2CC1
inactive: Potency [1] | Potency [2] | Potency [3]

CSCC1OC(n2cnc3c(=O)[nH]cnc32)C(O)C1O (stereo not drawn)
inactive: Potency [1] | Potency [2] | Potency [3]

CN(C)CC(c1ccc(O)cc1)C1(O)CCCCC1 (stereo not drawn)
inactive: Potency [1] | Potency [2] | Potency [3]

CC(=O)/C=C/C1(O)C(C)=CC(=O)CC1(C)C (stereo not drawn)
inactive: Potency [1] | Potency [2] | Potency [3]

C[C@@H]1O[C@@H](O[C@H]2[C@@H]3C=CO[C@@H](O[C@@H]4O[C@H](CO)[C@@H](O)[C@H](O)[C@H]4O)[C@@H]3[C@@]3(CO)O[C@@H]23)[C@H](O)[C@H](OC(=O)/C=C/c2ccc(O)c(O)c2)[C@H]1O
inactive: Potency [1] | Potency [2] | Potency [3]

CC1=CCC(O)C2(C)CCC3C(C)C(=O)OC3C12 (stereo not drawn)
inactive: Potency [1] | Potency [2] | Potency [3]

C=C1CC[C@@H]2[C@](C)(CO)[C@H](O[C@@H]3O[C@H](CO)[C@@H](O)[C@H](O)[C@H]3O)CC[C@@]2(C)[C@@H]1C/C=C1/C(=O)OC[C@H]1O
inactive: Potency [1] | Potency [2] | Potency [3]
